Compound activity (PubChem BioAssay)
FBA Mtb inh: Mtb FBA enzyme inhibitors, primary screen, biochemical, fluorescence, strain H37Rv | purified M. tuberculosis FBA, fluorescence read-out | inhibition, % at 1 µM | 2.3% of 360,000 active; in the data active means inhibition above about 27%
Target sequence (P9WQA3 whole entry, looked up): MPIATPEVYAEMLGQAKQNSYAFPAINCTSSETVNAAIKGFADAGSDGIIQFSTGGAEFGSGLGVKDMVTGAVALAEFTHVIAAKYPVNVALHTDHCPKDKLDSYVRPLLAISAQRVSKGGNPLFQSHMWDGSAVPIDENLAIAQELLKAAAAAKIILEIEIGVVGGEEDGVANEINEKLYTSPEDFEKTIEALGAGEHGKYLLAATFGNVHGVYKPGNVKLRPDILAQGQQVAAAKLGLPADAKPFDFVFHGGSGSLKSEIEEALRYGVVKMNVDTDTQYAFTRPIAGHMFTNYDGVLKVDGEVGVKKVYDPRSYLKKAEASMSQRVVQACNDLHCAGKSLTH
UGM FP inh: M. tuberculosis UGM enzyme inhibitors, primary screen, biochemical, fluorescence polarization, single point; inhibition, % at 10 µM; AID 504406, 2011; purified UGM, fluorescence polarization probe displacement; 0.06% of 320,000 active; in the data active means inhibition above about 10%, passing the limit was not always enough; inconclusive means no clear call, values can overlap the other calls
Mtb bLac sens: beta-lactam sensitization of Mtb H37Rv, H37Rv. 0.27% of 330,000 active. M. tuberculosis H37Rv growth with meropenem, percent inhibition. inhibition, % at 25 µM; call rule not given here;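 further: growth measured after seven days incubation then overnight dye step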
GDH-TPI inh: GDH-TPI coupling enzyme inhibitors, primary screen, artefact control for M. tuberculosis FBA inhibitor project, biochemical, absorbance, full deck; GDH-TPI coupled enzyme counterscreen, NADH absorbance; inhibition, % at 4.8 µM; 1.2% of 360,000 active; AID 588335, 2011; in the data active means inhibition above about 30%
Rv3671c protease: Rv3671c serine protease inhibitors, primary screen, biochemical, fluorescence polarization, M. tuberculosis H37Rv; P9WHR9; inhibition, % at 5.96 µM; 0.048% of 320,000 active; in the data active means inhibition above about 38%;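 further: extracellular domain of Rv3671c used as enzyme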
Numbers stand for hits; - = inactive; ? = inconclusive; . = no result given; + = active, no number. Most compounds without a hit are left out; they make up all but 3.5% or so of the library.

SMILES | FBA Mtb inh | UGM FP inh | Mtb bLac sens | GDH-TPI inh | Rv3671c protease
CC(=O)Nc1ccccc1NS(=O)(=O)c1ccccc1[N+](=O)[O-] | - | - | - | - | -
Cc1ccc(OCCN(C)C(=O)c2cc(COc3ccc(F)cc3F)on2)cc1 | - | - | ? | - | -
COc1ccccc1OCCNC(=O)c1ccc2c(c1)OCCO2 | - | - | - | - | -
Cc1nn(-c2ccccc2)c2nc(-c3ccncc3)cc(C(=O)NCc3ccco3)c12 | - | - | - | - | -
CCOC(=O)N1CCC(NC(=O)CS(=O)Cc2nc(-c3ccc(Cl)cc3)oc2C)CC1 (configuration not stated) | - | - | - | - | -
COc1ccc(C(=O)C2CCCN(Cc3cnc(C)s3)C2)cc1OC (configuration not stated) | - | - | - | - | -
COC(=O)c1cnn(-c2ccc(F)cc2F)c1/C=N/NC(=S)NC(C)(C)C | - | - | - | 36.0 | -
COC(=O)c1c(C)oc(C)c1S(=O)(=O)NCc1ccco1 | - | - | - | - | -
COc1ccccc1NC=C1C(=O)OC(C)(C)OC1=O | - | - | - | 47 | -
COCCNC(=S)NCCCNc1nc2cc3c(cc2cc1C#N)OCO3 | 180 | - | - | - | -
CNC(=S)N/N=C/c1c(C(=O)OC)cnn1-c1ccc(F)cc1F | - | - | - | 46.2 | -
CN(C)c1ccc(C(=O)c2ccc(N(C)C)c3ccccc23)cc1 | - | - | - | 34.4 | -
O=C1Nc2ccccc2/C1=N\N=C\c1ccc(O)c(O)c1 | - | - | - | 36 | -
Cc1ccc(NC(=O)C(=O)NCc2ccc(/C=C(/C#N)C(=O)NCc3cccnc3)o2)cc1C | - | - | - | 34 | -
Cc1ccc(C)c(-c2nnc(NC(=O)Cc3ccc(F)cc3)o2)c1 | - | - | ? | - | -
O=C1N/C(=N\N=C\c2cccs2)SC1Cc1ccc(Cl)c(Cl)c1 (configuration not stated) | - | - | - | - | -
C=CCNC(=O)NC(=O)CSc1nnc(C(F)(F)F)n1C | - | - | - | - | -
CCCCOc1ccc(/C=N/NC(=S)Nc2cc(C)ccc2C)cc1 | - | - | - | 40 | -
COc1cc(OC)c(OC)cc1/C=N/NC(=O)c1cc(-c2cccn2C)n[nH]1 | - | - | - | 38 | -
CC1(C)CC(=O)C(C=NCc2ccc3c(c2)OCO3)=C(O)C1 | - | - | - | - | -
Cc1cc(C(=O)N/N=C/C=C/c2ccccc2)c(C)o1 | - | - | - | 32 | -
O=C(COc1ccc(Br)cc1Cl)NC1CCN(Cc2ccccc2)CC1 | - | - | - | - | -
COc1cc2c(cc1OC)-c1cc(OCc3ccccc3Cl)nc(=O)n1CC2 | 99.4 | - | ? | - | -
O=C(O)Cc1ccc(Nc2cnn(C34CC5CC(CC(CC(=O)O)(C5)C3)C4)c(=O)c2Cl)cc1 | - | - | - | 50.6 | -
O=C(CCCC(=O)c1ccccc1)Nc1ccc(O)cc1 | - | - | - | - | -
SMILES | FBA Mtb inh | UGM FP inh | Mtb bLac sens | GDH-TPI inh | Rv3671c protease
Cn1ccc2c(-c3ccc(CO)cc3)cc3c(c21)C1CCC3O1 (configuration not stated) | + | . | . | . | .
COc1cc(/C=N/NC(=O)c2ccc3c(c2)OCCO3)cc(Br)c1O | - | . | - | 36 | -
NC(=O)C1CCN(C(=O)c2ccc(NS(=O)(=O)c3ccc(F)c(F)c3)cc2)CC1 | - | - | - | - | -
Cc1ccc(/C=C2\SC(=S)N(CCC(=O)N3CCOCC3)C2=O)cc1 | - | - | - | - | -
COC(=O)[C@]1(CC(C)C)N[C@H](c2ccc(-c3ccc(OC)cc3)cc2)[C@@H]2C(=O)N(C)C(=O)[C@@H]21 | 131.8 | - | - | - | -
C#CCN(C(=O)C1CCC(=O)N(CCc2cccc(F)c2)C1)C1CCCCC1 (configuration not stated) | - | . | . | - | .
C/C(=N\NC(=O)C1(C)NC(C)(C)Cc2ccccc21)c1ccccc1 (configuration not stated) | - | - | - | - | -
COc1ccc(-c2nc3n(c(=O)c2C#N)CCS3)cc1OC | - | - | - | - | -
CCCCc1cc(=O)oc2cc(OC(C)C(=O)NCCN3CCOCC3)ccc12 (configuration not stated) | - | . | . | - | .
CCCN1CCN(C(=O)c2cc3c(s2)-c2ccccc2OC3)CC1 | 186.4 | - | ? | 32.7 | -
O=C(CC1S/C(=N/N=C2CCCCCC2)NC1=O)Nc1ccccc1C(F)(F)F (configuration not stated) | - | - | - | - | -
CN(CC(=O)NCC1CCCCC1)CC(=O)Nc1ccccc1Br | - | - | - | - | -
C#CCOc1c(Cl)cc(C2C3=C(CCCC3=O)N(CC(=O)O)C3=C2C(=O)CCC3)cc1OC | 159 | - | - | - | -
CC(C)c1ccccc1-n1c(SCC(=O)c2ccc3c(c2)NC(=O)CO3)nc2ccccc2c1=O | 122.0 | - | - | - | -
Cc1onc(-c2ccccc2)c1C(=O)OCC(=O)N(C)c1c(N)n(Cc2ccccc2)c(=O)[nH]c1=O | - | - | - | - | -
Oc1ccccc1/C=N/NC(=S)NC1CC2CC1C1C=CCC21 (configuration not stated) | - | - | - | - | -
COCc1ccc(C(=O)N2CCCCC2C(=O)Nc2ccc(-n3nc(C)cc3C)cc2)o1 (configuration not stated) | - | - | - | - | -
N#C/C(=N\Nc1ccc(Cl)cc1)C(=O)c1ccccc1 | - | - | - | 31.1 | -
COc1ccc(-c2sc3cc4c(cc3c2C#CCO)OCO4)cc1 | - | - | - | - | -
S=C(NCCc1ccccc1)N/N=C/c1ccc(Cl)cc1 | - | - | - | - | -
O=C(N/N=C/C=C/c1ccccc1)c1cccc(Br)c1 | - | - | - | 65 | -
CC(=O)c1ccc(NC(=O)/C(=C\c2ccco2)NC(=O)c2ccco2)cc1 | - | - | - | 30.9 | -
CCC(=O)c1ccc(N2CCN(C(=O)c3cccs3)CC2)c(F)c1 | - | - | - | 32 | -
CCCn1c(NC(=O)c2cccc(S(=O)(=O)N3CCCC3)c2)nc2ccccc21 | - | - | - | 34.9 | -
CC(C)(C)c1nnc(N/N=C/c2cc(Br)ccc2O)n(N)c1=O | - | - | - | 33.3 | -
SMILES | FBA Mtb inh | UGM FP inh | Mtb bLac sens | GDH-TPI inh | Rv3671c protease
O=C(N/N=C/c1ccc(-c2ccc([N+](=O)[O-])cc2)o1)c1cccnc1 | - | - | - | 33.2 | -
CCN1C(=O)[C@@H]2[C@@H](c3ccc(-c4cc(C(C)=O)cs4)cc3)N3CCC[C@@]3(C(=O)OC)[C@@H]2C1=O | - | . | . | 36.2 | .
O=C(CCN1C(=O)S/C(=C\c2ccc(F)cc2)C1=O)Nc1ccc(O)cc1C(=O)O | - | - | - | 42.9 | -
COc1ccccc1-c1cnc(C(O)c2ccc(Cl)cc2)[nH]1 (configuration not stated) | - | . | . | - | .
CN(CC(=O)Nc1c(Cl)cccc1Cl)C(=O)CCC(=O)c1ccccc1 | - | . | . | - | .
CCOC(=O)N1CCN(C(=O)c2cc3c(s2)-c2ccccc2OC3)CC1 | 146.9 | - | - | - | -
CCN(CC)c1ccc(/C=N/NC(=O)c2cccc(S(=O)(=O)N3CCOCC3)c2)cc1 | - | - | - | 32 | -
COc1ccc(C2NC(=O)NC3=C2CCc2ccccc23)cc1 (configuration not stated) | 33.5 | - | - | - | -
C[C@H](CO)N1C[C@H](C)[C@@H](CN(C)C(=O)NC2CCCCC2)Oc2c(NS(=O)(=O)c3ccc(F)cc3)cccc2C1=O | - | - | - | - | -
Cc1cc(C)c(S(=O)(=O)Nc2ccccc2C(=O)N2CCOCC2)c(C)c1 | - | - | - | - | -
